Assay results as given in PubChem BioAssay (NCI).
About 83,000 compounds went through this panel and 20% of them were active in at least one assay; those are over-represented in the sample as a whole.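 Single-concentration screen, 48 h exposure, 96-well plates. Endpoint: percent growth. Below 10 = active.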 The source made the active and inactive calls.

Each molecule was assayed on HL-60(TB) leukemia (assay: NCI-60 one-dose screen, 48 h (100 = growth as untreated, 0 = no growth, -100 = all killed)). Details: 10 µM unless noted.

Compound | growth
Cc1ccc2c(n1)C(=O)C(Oc1ccc(Br)cc1)=CC2=O | 41.1% (inactive)
C=CCC(OC(C)=O)c1ccc(C(C)C)cc1 (configuration not stated) | 83.1% (inactive)
CC1=NC2=Nn3c(c4cnn(-c5ccccc5)c4n/c3=N\N)NN2C(c2ccccc2)=C1 | 106% (inactive)
O=C(CN1CCN(c2cc3c(cc2F)c(=O)c(C(=O)O)cn3C2CC2)CC1)N/N=C/c1ccncc1 | 98% (inactive)
CCOC(=O)C1CCN(c2ccc(N3C[C@@H](CNCc4ccc(C(=N)N)cc4)OC3=O)cc2)CC1 | 101% (inactive)
COc1cccc(-c2nn(-c3ccccc3)cc2-c2ccnc(NCCCNC(=O)c3cccc(C(F)(F)F)c3)c2)c1 | 7.43% (active)
O=C1NC(=O)c2cc([N+](=O)[O-])cc3cccc1c23 | 135% (inactive)
O=S(=O)(NCCNc1nccc(-c2c(-c3cccc(F)c3)nc3sccn23)n1)c1ccccc1 | 63.1% (inactive)
COc1ccc(S(=O)(=O)N(C)c2oc(-c3ccc(Cl)cc3)nc2C#N)cc1 | 63.9% (inactive)
CCN(CC)c1ccc2nc3ccc(N=Nc4ccc(O)cc4)cc3[n+](-c3ccccc3)c2c1 | 21.8% (inactive)
CCCCCCCCn1ccc2cc(NC(=O)CN3CCN(c4cc(C)nc(Cl)n4)CC3)ccc21 | 83.3% (inactive)
Nc1cc(Br)c(-c2nn3c(CCC(=O)c4nc5ccccc5[nH]4)nnc3s2)c(Br)c1 | 100% (inactive)
CC(C)(C)OC(=O)N1C/C(=C\c2ccccc2)C(=O)/C(=C/c2ccccc2)C1 | 99.6% (inactive)
O=C(O)c1cc([N+](=O)[O-])ccc1Br | 105% (inactive)
CCN(CC)CC(O)CNc1ccc(NCC2CO2)c2c1C(=O)c1ccccc1C2=O (configuration not stated) | -25.2% (active)
CSc1nc2c(c(=O)[nH]1)C(c1ccc(C)cc1)C=C(C(=O)O)N2 (configuration not stated) | 114% (inactive)
COc1ccc(Cc2nc(C#N)c(N3CCN(c4ccc(F)cc4)CC3)o2)cc1 | 79.2% (inactive)
O=c1c2sc3ncc(Cl)cc3c2nnn1-c1cccc(Cl)c1 | 91.8% (inactive)
CC(=O)Nc1nc2c(c(N)c1C#N)C(c1cccc(Cl)c1)C1=C(CCCC1=O)N2c1sc2c(c1C#N)CCCC2 (configuration not stated) | 5.89% (active)

Compound | growth
CC[C@H](Nc1ncnc2nc[nH]c12)c1nc2cccc(F)c2c(=O)n1-c1ccccc1 | 66.8% (inactive)
O=[N+]([O-])c1c(S(=O)(=O)O)cc2cc(S(=O)(=O)O)ccc2c1[N+](=O)[O-] | 108% (inactive)
COc1ccc(-c2nc3sccn3c2-c2ccnc(NCCNS(=O)(=O)c3ccc(C(F)(F)F)cc3)n2)cc1 | 4.59% (active)
C=C(C)[C@@H]1CC[C@]2(C(=O)OC)CC[C@]3(C)[C@H](CC[C@@H]4[C@@]5(C)C/C(=C/c6cccc(I)c6)C(=O)C(C)(C)[C@@H]5CC[C@]43C)[C@@H]12 | 97.6% (inactive)
COc1ccc(C2CC(c3ccc(OC)c(OC)c3)=NN2C(=O)c2cc(OC)c(OC)c(OC)c2)cc1 (configuration not stated) | 5.49% (active)
COc1ccc(-c2nn(-c3cccc(NC(=O)Nc4ccc(Cl)c(C(F)(F)F)c4)c3)cc2-c2ccncc2)cc1Cl | -11.3% (active)
O=C(NCN1C(=O)c2cccc3cccc(c23)C1=O)N1CCC(Cc2ccccc2)CC1 | 96.1% (inactive)
COc1ccc(Cn2cc(C(=O)N=Nc3c(O)[nH]c4c(Cl)cccc34)nn2)cc1 | 97.4% (inactive)
Nc1nc(N)c2c(n1)NC(c1cccc(Nc3ccnc4cc(C(F)(F)F)ccc34)c1)CC(c1ccc3c(c1)OCO3)=N2 (configuration not stated) | 76.5% (inactive)
CS(=O)(=O)c1ccc(-n2nc(-c3ccc(Br)cc3)c3ccccc3c2=O)cc1 | 93.3% (inactive)
O=C(COc1ccc(/C=C2\Cc3ccccc3C2=O)cc1)c1ccc(Cl)cc1 | 118% (inactive)
COc1cc2c(cc1OC)C1CCN3C(=O)CCC3N1CC2 (configuration not stated) | 126% (inactive)
O=[N+]([O-])c1ccc(-n2[nH]nnc2=S)cc1 | 105% (inactive)
COc1cccc(-c2nn(-c3ccccc3)cc2-c2ccnc(NCCNC(=O)Nc3ccccc3)c2)c1 | 19.9% (inactive)
O=S1(=O)CCN(Cc2ccccc2)CC1 | 108% (inactive)
CC(=O)OCC1=CC2OC(=O)C3=COC(OC4OC(CO)C(O)C(O)C4O)C1C32 (configuration not stated) | 120% (inactive)
COc1cc(N=Nc2ccc(O)c3ncccc23)c2ncccc2c1 | -14.1% (active)
COc1cc(C2C(C(=O)OCc3ccccc3)=C(C)NC(C)=C2C(=O)OCc2ccccc2)cc(OC)c1OC | 5.01% (active)
